The full list was thinned out, with the strongest signals kept by preference.
Assays:
Assay in all cases: glycan array binding signal (z-score within array); higher = stronger binding
Details in all cases: glycan notation: IUPAC condensed, linker removed
Neu5Ac(a2-3)Gal = biological target: Neu5Ac(a2-3)Gal
Outline: (§1)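 The binding signal is a Z-score computed within each array. Data were drawn from 3228 arrays in the Consortium for Functional Glycomics database, restricted to those with a known protein sequence. Scores were averaged over arrays of the same protein sequence at different concentrations or buffers, and over linkers, and negative values can be taken as non-binding.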

[1] = biological target: Neu5Ac(a2-3)Gal(b1-3)GalNAc6S
Outline: as §1

[2] = biological target: Neu5Ac(a2-3)Gal(b1-4)GlcNAc(b1-2)Man(a1-3)[GlcNAc(b1-2)Man(b1-4)GlcNAc(b1-2)Man(a1-6)]Man(b1-4)GlcNAc(b1-4)GlcNAc
Outline: as §1

[3] = biological target: Neu5Ac(a2-3)Gal6S(b1-4)GlcNAc
Outline: as §1

[4] = biological target: Neu5Ac(a2-6)Gal(b1-4)GlcNAc(b1-2)Man(a1-3)[GlcNAc(b1-2)Man(a1-6)]Man(b1-4)GlcNAc(b1-4)GlcNAc
Outline: as §1

[5] = biological target: Neu5Ac(a2-6)Gal(b1-4)GlcNAc(b1-2)Man(a1-3)[Man(a1-6)]Man(b1-4)GlcNAc(b1-4)GlcNAc
Outline: as §1

[6] = biological target: Neu5Gc(a2-3)Gal(b1-4)GlcNAc
Outline: as §1

Neu5Gc(a2-6)GalNAc = biological target: Neu5Gc(a2-6)GalNAc
Outline: as §1

[7] = biological target: Fuc(a1-2)Gal(b1-4)GlcNAc(b1-3)Gal(b1-4)GlcNAc
Outline: as §1

[8] = biological target: Fuc(a1-2)Gal(b1-4)GlcNAc(b1-3)[Fuc(a1-2)Gal(b1-4)GlcNAc(b1-6)]GalNAc
Outline: as §1

[9] = biological target: Fuc(a1-2)Gal(b1-4)[Fuc(a1-3)]GlcNAc(b1-2)Man(a1-3)[Fuc(a1-2)Gal(b1-4)[Fuc(a1-3)]GlcNAc(b1-2)Man(a1-6)]Man(b1-4)GlcNAc(b1-4)GlcNAc
Outline: as §1

[10] = biological target: Fuc(a1-2)Gal(b1-4)[Fuc(a1-3)]GlcNAc(b1-2)[Fuc(a1-2)Gal(b1-4)[Fuc(a1-3)]GlcNAc(b1-4)]Man(a1-3)[Fuc(a1-2)Gal(b1-4)[Fuc(a1-3)]GlcNAc(b1-2)Man(a1-6)]Man(b1-4)GlcNAc(b1-4)GlcNAc
Outline: as §1

[11] = biological target: Fuc(a1-2)Gal(b1-4)[Fuc(a1-3)]GlcNAc(b1-3)Gal(b1-4)[Fuc(a1-3)]GlcNAc(b1-3)Gal(b1-4)[Fuc(a1-3)]GlcNAc
Outline: as §1

[12] = biological target: Fuc(a1-2)Gal(b1-4)[Fuc(a1-3)]GlcNAc(b1-3)GalNAc
Outline: as §1

[13] = biological target: Fuc(a1-2)[Gal(a1-3)]Gal(b1-4)[Fuc(a1-3)]Glc
Outline: as §1

[14] = biological target: Fuc(a1-2)[Gal(a1-4)]Gal(b1-4)GlcNAc
Outline: as §1

[15] = biological target: Fuc(a1-2)[GalNAc(a1-3)]Gal
Outline: as §1

[16] = biological target: Fuc(a1-2)[GalNAc(a1-3)]Gal(b1-4)Glc
Outline: as §1

[17] = biological target: Fuc(a1-2)[GalNAc(a1-3)]Gal(b1-4)[Fuc(a1-3)]GlcNAc
Outline: as §1

[18] = biological target: Fuc(a1-3)[Gal3S(b1-4)]GlcNAc6S
Outline: as §1

Gal(a1-3)Gal(b1-4)Glc = biological target: Gal(a1-3)Gal(b1-4)Glc
Outline: as §1

[19] = biological target: Gal(a1-4)Gal(b1-4)GlcNAc(b1-3)Gal(b1-4)Glc
Outline: as §1

[20] = biological target: Gal(b1-3)GalNAc(a1-3)[Fuc(a1-2)]Gal(b1-4)Glc
Outline: as §1

[21] = biological target: Gal(b1-3)GlcNAc(b1-2)Man(a1-3)[GlcNAc(b1-4)][Gal(b1-3)GlcNAc(b1-2)Man(a1-6)]Man(b1-4)GlcNAc(b1-4)GlcNAc
Outline: as §1

[22] = biological target: Gal(b1-4)GalNAc(b1-3)[Fuc(a1-2)]Gal(b1-4)GlcNAc
Outline: as §1

[23] = biological target: Gal(b1-4)GlcNAc(b1-2)Man(a1-3)Man(b1-4)GlcNAc(b1-4)GlcNAc
Outline: as §1

Gal(b1-4)GlcNAc6P = biological target: Gal(b1-4)GlcNAc6P
Outline: as §1

Gal(b1-6)Gal = biological target: Gal(b1-6)Gal
Outline: as §1

Gal3S(b1-4)Glc = biological target: Gal3S(b1-4)Glc
Outline: as §1

[24] = biological target: Gal3S(b1-4)[Fuc(a1-3)]Glc6S
Outline: as §1

Gal6S(b1-4)GlcNAc6S = biological target: Gal6S(b1-4)GlcNAc6S
Outline: as §1

GalNAc(b1-4)Gal(b1-4)Glc = biological target: GalNAc(b1-4)Gal(b1-4)Glc
Outline: as §1

GalNAc6S(b1-4)GlcNAc = biological target: GalNAc6S(b1-4)GlcNAc
Outline: as §1

[25] = biological target: GlcNAc(a1-4)Gal(b1-4)GlcNAc(b1-3)Gal(b1-4)[Fuc(a1-3)]GlcNAc(b1-3)Gal(b1-4)[Fuc(a1-3)]GlcNAc
Outline: as §1

[26] = biological target: GlcNAc(b1-3)[GlcNAc(b1-4)][GlcNAc(b1-6)]GlcNAc
Outline: as §1

[27] = biological target: Man(a1-2)Man(a1-2)Man(a1-6)[Man(a1-3)]Man
Outline: as §1

[28] = biological target: Neu5Ac(a2-3)Gal(b1-3)GlcNAc(b1-3)Gal(b1-3)GlcNAc
Outline: as §1

[29] = biological target: Neu5Ac(a2-3)Gal(b1-3)GlcNAc6S
Outline: as §1

| Binder | glycan array binding signal (z-score) (Neu5Ac(a2-3)Gal) | glycan array binding signal (z-score) [1] | glycan array binding signal (z-score) [2] | glycan array binding signal (z-score) [3] | glycan array binding signal (z-score) [4] | glycan array binding signal (z-score) [5] | glycan array binding signal (z-score) [6] | glycan array binding signal (z-score) (Neu5Gc(a2-6)GalNAc) | glycan array binding signal (z-score) [7] | glycan array binding signal (z-score) [8] | glycan array binding signal (z-score) [9] | glycan array binding signal (z-score) [10] | glycan array binding signal (z-score) [11] | glycan array binding signal (z-score) [12] | glycan array binding signal (z-score) [13] | glycan array binding signal (z-score) [14] | glycan array binding signal (z-score) [15] | glycan array binding signal (z-score) [16] | glycan array binding signal (z-score) [17] | glycan array binding signal (z-score) [18] | glycan array binding signal (z-score) (Gal(a1-3)Gal(b1-4)Glc) | glycan array binding signal (z-score) [19] | glycan array binding signal (z-score) [20] | glycan array binding signal (z-score) [21] | glycan array binding signal (z-score) [22] | glycan array binding signal (z-score) [23] | glycan array binding signal (z-score) (Gal(b1-4)GlcNAc6P) | glycan array binding signal (z-score) (Gal(b1-6)Gal) | glycan array binding signal (z-score) (Gal3S(b1-4)Glc) | glycan array binding signal (z-score) [24] | glycan array binding signal (z-score) (Gal6S(b1-4)GlcNAc6S) | glycan array binding signal (z-score) (GalNAc(b1-4)Gal(b1-4)Glc) | glycan array binding signal (z-score) (GalNAc6S(b1-4)GlcNAc) | glycan array binding signal (z-score) [25] | glycan array binding signal (z-score) [26] | glycan array binding signal (z-score) [27] | glycan array binding signal (z-score) [28] | glycan array binding signal (z-score) [29] |
| --- | --- | --- | --- | --- | --- | --- | --- | --- | --- | --- | --- | --- | --- | --- | --- | --- | --- | --- | --- | --- | --- | --- | --- | --- | --- | --- | --- | --- | --- | --- | --- | --- | --- | --- | --- | --- | --- | --- |
| NanH (Corynebacterium diphtheriae), C6JSW6 (protein) MYSSNRTYSRAILGLSAVLTLSFTSLVAPVNAEEPETVVPATAELEGEVAATLPSAETGLLDAAPPKPVARGAAGDLQLPAVNEKEVFEEGRVIRAPEPDQSRCYRIPALVTAKNGDLLLAFDNRYGGGDGAKTWCRDAPYENMKRINRQNMQTDIQLYRSVDNGQSFEDFGYIAQGTADVRELSYTDPALVTDRTTGKIFAFFVRAYDYRVGQSSAGFNEGDVEAEIQKRDVQDTVVVESLDGGQTWGNMRLLSALTAKVSSISTGDTIFDGRGRFVTSGAGIQLQYGEHAGRLIVPISVDIDPKDSAKFINLAIYSDDHGQTWQAGIGTAGGAGFSGDVSKIVELSDGRLMMSSKDNDKPRWVSYSEDQGENWSTPKRKIIAPPQHPEKHNTGINVGLIRAYPNAPENSAAARVLLYSAPIDQRYSHKHTEDGRNNGWVMGSCDDGKTWSFGRQIEKNRFQYSSMTVMSDGNIGMVYESGDFSTGMNLKFAKFNMAWLGADCHSNEALGLTGDIDKEIVEAQEKAAEATKEAQEAAEKVQKLTEELAAARKENDELKNQVKGFKEAVGDLANEAEDLADKVFKLETAVTEAKEKATVAEKAASDAVTQLQKAESIAEEQKAKAESAAAEAQALREKLERLEGSILTVKENPEAEEIADLSSTAKDAADAARRAATDANGALSGQKQDEEKPAMGLMGILKVLAGIIPLVAIIATIFQTFRLPFNIPGMR | 0.353 | 1.83 | 0.603 | -1.04 | 0.122 | -0.077 | -0.068 | 0.15 | – | – | – | – | – | – | – | – | – | – | – | – | – | – | – | – | – | – | – | – | – | – | – | – | – | – | – | – | – | – |
| OrfX (Escherichia coli), Q9X4B6_ECOLX (protein) MIKIARIAVTLGLLSSLGAQAYAAGLVVNDNDLRNDLAWLSDRGVIHLSLSTWPLSQEEIARALKKAKPSYSSEQVVLARINQRLSALKADFRVTGYTSTDQPGTPQGFGQTQPADNSLGLAFNNSGEWWDVHLQGNVEGGERISNGSRFNANGAYGAVKFWNQWLSFGQVPQWWGPGYEGSLIRGDAMRPMTGFLMQRAEQAAPETWWLRWVGPWQYQISASQMNQYTAVPHAKIIGGRFTFTPFQSLELGASRIMQWGGEGRPQSFSSFWDGFTGHDNTGTDNEPGNQLAGFDFKFKLEPTLGWPVSFYGQMVGEDESGYLPSANMFLGGVEGHHGWGKDTVNWYVEAHDTRTNMSRTNYSYTHHIYKDGYYQQGYPLGDAMGGDGQLIAGKVELITEDNQRWSTRLVYAKVNPENQSINKAFPHADTLKGLQLGWSGDVYQSVRLNTSLWYTNANNSDSDDVGASAGIEIPFSL | – | – | – | – | – | – | – | – | -0.191 | 0.429 | 0.202 | -0.108 | -0.02 | 4.3 | -0.132 | -0.32 | -0.116 | -0.196 | 0.042 | 2.97 | -0.261 | -0.181 | -0.182 | 0.214 | -0.145 | -0.266 | 0.611 | 0.048 | 0.076 | 2.79 | 2.74 | 0.667 | -0.318 | 10.6 | 11.2 | -0.231 | -0.096 | -0.301 |
